43 sequences from paper PMC7819943, “Rice protein-binding microarrays: a tool to detect cis-acting elements near promoter regions in rice” can be followed below.

Over roughly 35,000 sequences, “fluorescence intensity (a.u.)” has its median near 10,000; the highest 2% begin near 52,000. The full list was thinned out, with the highest values kept by preference.

For the test, the target named is T1, OsWOX13 (Oryza sativa, UniProt Q5QMM3 1-267).
T1 sequence: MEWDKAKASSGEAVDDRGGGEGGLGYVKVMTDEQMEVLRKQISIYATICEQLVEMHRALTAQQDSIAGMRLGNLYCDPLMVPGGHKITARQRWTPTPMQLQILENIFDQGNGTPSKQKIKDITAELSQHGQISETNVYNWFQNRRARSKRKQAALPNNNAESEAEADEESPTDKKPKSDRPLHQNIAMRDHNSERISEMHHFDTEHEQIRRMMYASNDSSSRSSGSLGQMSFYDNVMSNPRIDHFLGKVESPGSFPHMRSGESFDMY
Put plainly: protein-binding microarray (RPBM); PBS, 2% BSA, 51.3 ng/ul salmon testes DNA, 50 uM zinc acetate, 200 nM TF, 25 C, 1 h; high values mean tight binding. Conditions: protein: recombinant; tags: N-terminal polyhistidine and DsRed monomer fusion (pET32a); label: CyDye5-dUTP incorporated in the synthesized complementary strand; 3' TTTTT single-stranded linker to array surface; dsDNA, one strand shown. In short, it runs like this: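 Per-feature fluorescence intensity (arbitrary units), read on an Axon 4000B scanner, is the binding signal. Transcription factors carrying an N-terminal polyhistidine tag and DsRed fusion were expressed in E. coli BL21-CodonPlus and purified on Ni–NTA. A custom Agilent array, made double-stranded by primer extension with Cy5-dUTP and blocked with 2% BSA, was incubated with 200 nM protein in PBS, 2% BSA, salmon testes DNA and 50 µM zinc acetate at 25 °C for 1 h and then washed.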
Regarding “AGATAATTCTTACTAGATGATTATTGTATATGCTGCTATCCGGAGTCACCTAGTGCAG”, the binding signal is 9000 fluorescence intensity (a.u.).

Regarding “GATCGAATTGGTAAATCAAATGTCTCTAAATTCTCTCCATCGGAGTCACCTAGTGCAG”, the binding signal is 4550 fluorescence intensity (a.u.).

As for “TGGAATTTTGAGTGTGTGATTGCGTTATTACGTTGCAAGTCGGAGTCACCTAGTGCAG”, the binding signal was 3550 fluorescence intensity (a.u.).

For “GTTGCTAAATTTTAGTTATTACTGTGCAGTTGCCAAATTTCGGAGTCACCTAGTGCAG”, the binding signal was 4010 fluorescence intensity (a.u.).

With “TCTGATTATTAATTATCACTTTATCAGTCTCCAACGTTTACGGAGTCACCTAGTGCAG”, the binding signal is 40900 fluorescence intensity (a.u.).

“CCCTTGATTTACTTGATAATTTGTTATAGGTCCCTATCCCCGGAGTCACCTAGTGCAG”: the binding signal is 53400 fluorescence intensity (a.u.).

For the sequence “AAATTAAATTTTATTTGTTGAAAATAATATCATTGGATTGCGGAGTCACCTAGTGCAG”, the binding signal is 6020 fluorescence intensity (a.u.).

For the sequence “ATAATCCCTTGCGATTTATATTGAATTAATAGTTCTTGTTCGGAGTCACCTAGTGCAG”, the binding signal is 65000 fluorescence intensity (a.u.).

Turning to “CTTTAAAATTAATTAAATTTGAAAATTAGTAACGAGGGGACGGAGTCACCTAGTGCAG”, the binding signal was 26700 fluorescence intensity (a.u.).

In the case of “AAAAGCACATGATTATATCTCATTTTATGGTCTTAGAGCACGGAGTCACCTAGTGCAG”, the binding signal was 3350 fluorescence intensity (a.u.).

With “TCGCTAATAAATCATATGATGTCATGGGCCCGAGACATCTCGGAGTCACCTAGTGCAG”, the binding signal was 3380 fluorescence intensity (a.u.).

Turning to “TAAGTAGATCGAAAATGTTTCAATCATTTAAATCAGGCGTCGGAGTCACCTAGTGCAG”, the binding signal was 4180 fluorescence intensity (a.u.).

As for “ATAACTTTTAATTTAAGCTAATTTTATTTCTGCCGGACATCGGAGTCACCTAGTGCAG”, the binding signal was 19600 fluorescence intensity (a.u.).

Take “TGTGATTTATATCGTGGAAGATGATGGCTTGGCGGTATAGCGGAGTCACCTAGTGCAG”: the binding signal was 36300 fluorescence intensity (a.u.).

Consider “TGATGTTTCATCACTAATTTGTATTTGATAACCTGCATATCGGAGTCACCTAGTGCAG”, for which the binding signal is 5260 fluorescence intensity (a.u.).

In the case of “CAAAACGAAATTGATAGATCTTAATGAGTTGTACAACTTTCGGAGTCACCTAGTGCAG”, the binding signal is 20400 fluorescence intensity (a.u.).

Take “ATGAATCTAGTCAGATTGGCCAATTTGATTTGTTTTACTCCGGAGTCACCTAGTGCAG”: the binding signal was 9360 fluorescence intensity (a.u.).

Regarding “TATGATATGTCAAATCCTATAATTTCTTCGTCCCAAAATGCGGAGTCACCTAGTGCAG”, the binding signal is 3440 fluorescence intensity (a.u.).

Regarding “AAATTTTAAATTTTAGTAAAATTTGTTCGGTCTTTCTCTCCGGAGTCACCTAGTGCAG”, the binding signal is 5920 fluorescence intensity (a.u.).

Consider “ACACTAAATTAATGTATGCAATGTCCATTGGTAAATAACTCGGAGTCACCTAGTGCAG”, for which the binding signal was 14900 fluorescence intensity (a.u.).

On to “AAGTAATTTAGTCAACTCTAAAAGTAACTATGTGTGTGTGCGGAGTCACCTAGTGCAG”, for which the binding signal was 17300 fluorescence intensity (a.u.).

For the sequence “CTGATTTGCAGTTCGTTCGTGCCTCTCACAATCAAACCCCCGGAGTCACCTAGTGCAG”, the binding signal is 14300 fluorescence intensity (a.u.).

Turning to “TAATGCTTAATTAATCTCAATATAATCGCGTGCTTTGTTTCGGAGTCACCTAGTGCAG”, the binding signal is 7810 fluorescence intensity (a.u.).

With “AATGTGTTAGCGTTTAATTTGCGATTGGATTTGTTTCAGGCGGAGTCACCTAGTGCAG”, the binding signal is 3560 fluorescence intensity (a.u.).

In the case of “CCGGTCTCCAAATCTTTATTAATTGCTTCCTCAAAACCCCCGGAGTCACCTAGTGCAG”, the binding signal was 3980 fluorescence intensity (a.u.).

Turning to “CGTTTTGATGGATGGCTCAGATCGGTTCCGAATCGATCAACGGAGTCACCTAGTGCAG”, the binding signal is 5120 fluorescence intensity (a.u.).

“ATTAATTTGACCAACTTCATTCAACATGTAACATGGTCTCCGGAGTCACCTAGTGCAG”: the binding signal is 16600 fluorescence intensity (a.u.).

For the sequence “TGAATAATTGACAATTTAACCAGACCATTAATTAATTGTTCGGAGTCACCTAGTGCAG”, the binding signal was 62400 fluorescence intensity (a.u.).

With “CTTAATTAACACTCGTAAGATTGACAAATAGTTGAATATCCGGAGTCACCTAGTGCAG”, the binding signal is 60300 fluorescence intensity (a.u.).

As for “ATCGGAGACTGACTGAGTGAAGGTTGGTTGGTTCACACTTCGGAGTCACCTAGTGCAG”, the binding signal was 4540 fluorescence intensity (a.u.).

For “GGTGACAGTTTGGTTAGTGACAAATAGTTACATTCTCGTTCGGAGTCACCTAGTGCAG”, the binding signal was 5070 fluorescence intensity (a.u.).

As to “GGTAATATTTTGATTAAATTTGACTAAATTTTGTTTAAAACGGAGTCACCTAGTGCAG”, the binding signal was 11800 fluorescence intensity (a.u.).

“AGGACTAATAGATTTCCAAGATGATCGGGACTGACCGATCCGGAGTCACCTAGTGCAG”: the binding signal is 10600 fluorescence intensity (a.u.).

For “ACCGTGATTACGGTAATTGGAAATATAAAAGAGATGGGAGCGGAGTCACCTAGTGCAG”, the binding signal is 56800 fluorescence intensity (a.u.).

For the sequence “ACAATTGAAGATAAATGACAAACCAATAAACCATTTGTTTCGGAGTCACCTAGTGCAG”, the binding signal is 5080 fluorescence intensity (a.u.).

For “TAAATTGCGCAAAATTTATTCACGTAGATTAAGAGTCCATCGGAGTCACCTAGTGCAG”, the binding signal was 10700 fluorescence intensity (a.u.).

Turning to “GATGAAGATTGATATTACCTGCGGCCGCCGGCGCCGCTGTCGGAGTCACCTAGTGCAG”, the binding signal is 7110 fluorescence intensity (a.u.).

Take “CGCCCACTGAATTAATCAATCAGTAAAGCTGCCACCGTGCCGGAGTCACCTAGTGCAG”: the binding signal was 39100 fluorescence intensity (a.u.).

On to “GTTAATTAATTATATTATAATAATTCTCTCAATTTGTCGCCGGAGTCACCTAGTGCAG”, for which the binding signal is 65500 fluorescence intensity (a.u.).

On to “TTATTAATTATCATATTAGTAGTAGTAGTAGTAGCTAGGCCGGAGTCACCTAGTGCAG”, for which the binding signal was 34100 fluorescence intensity (a.u.).

Consider “TTAAAATTATGTTTGAAAATTTAAATTTTAGACGCGGCTTCGGAGTCACCTAGTGCAG”, for which the binding signal was 14900 fluorescence intensity (a.u.).

“TTAACATGTAATCAATTAAATACTAATTATTATAAACGTGCGGAGTCACCTAGTGCAG”: the binding signal is 53100 fluorescence intensity (a.u.).

Consider “TTGTGATTTGTTAGAATTGTATTTTACAATGTGTAGTATGCGGAGTCACCTAGTGCAG”, for which the binding signal is 39800 fluorescence intensity (a.u.).
